# A selection: hits, their analogues and other compounds. The true share with any hit is near 1.6%.
# KCNQ2 enhance = KCNQ2 (rat) channel potentiation; O88943; CHO-K1 KCNQ2, FluxOR thallium flux fluorescence; active compounds read high; B-score at 10 µM; actives 0.54% (n = 310,000);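 active = fluorescence ratio B-score at least 3 SD of library B-scores, with initial fluorescence B-score within 3 of them, cut at about 5.3 in these data; same plate scores as AID 2156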;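 also: B-score of peak minus minimum over baseline fluorescence ratio after K+ and Tl+ stimulus; positive B-score means potentiation of KCNQ2 with more thallium influx and brighter signal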
# Target sequence (O88943 whole entry, looked up): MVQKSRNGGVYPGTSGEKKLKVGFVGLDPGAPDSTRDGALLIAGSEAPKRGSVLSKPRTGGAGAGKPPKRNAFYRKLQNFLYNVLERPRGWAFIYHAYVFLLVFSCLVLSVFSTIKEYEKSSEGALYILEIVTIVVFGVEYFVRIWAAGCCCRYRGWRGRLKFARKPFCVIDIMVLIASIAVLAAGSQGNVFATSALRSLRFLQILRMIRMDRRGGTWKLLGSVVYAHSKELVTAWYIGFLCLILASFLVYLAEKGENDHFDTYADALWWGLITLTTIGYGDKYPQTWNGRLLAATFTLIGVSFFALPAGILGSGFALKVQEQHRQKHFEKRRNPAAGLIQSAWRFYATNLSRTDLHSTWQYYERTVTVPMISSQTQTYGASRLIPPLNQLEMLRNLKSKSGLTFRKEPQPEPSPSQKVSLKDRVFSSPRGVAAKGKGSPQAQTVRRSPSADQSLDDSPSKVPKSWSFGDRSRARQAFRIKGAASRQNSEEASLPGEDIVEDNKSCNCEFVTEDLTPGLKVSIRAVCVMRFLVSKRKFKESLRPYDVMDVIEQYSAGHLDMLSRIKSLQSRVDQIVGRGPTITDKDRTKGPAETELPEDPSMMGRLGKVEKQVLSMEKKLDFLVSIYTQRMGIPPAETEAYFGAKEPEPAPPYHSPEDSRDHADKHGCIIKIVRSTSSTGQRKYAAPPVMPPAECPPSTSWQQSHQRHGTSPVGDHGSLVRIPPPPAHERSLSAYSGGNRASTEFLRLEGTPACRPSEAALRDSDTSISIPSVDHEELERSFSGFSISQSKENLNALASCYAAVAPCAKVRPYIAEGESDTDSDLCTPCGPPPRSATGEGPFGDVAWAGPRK
# KCNQ2 inh = inhibitors of rat KCNQ2 potassium channel. O88943. CHO-K1 KCNQ2, FluxOR thallium flux, 20 min; active compounds read low. B-score at 10 µM. actives 1.1% (n = 310,000). AID 2156;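 active = fluorescence ratio B-score at most minus 3 library SDs, with starting brightness B-score within 2 library SDs, cut at about -5.5 in these data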
# The depositor's hits bear a star; i = inactive; . = no result given.
SMILES,KCNQ2 enhance,KCNQ2 inh
Cc1ccc(C)c(NC(=S)NNC(=O)c2csc3c2CCCC3)c1,2.6,i
CCC(C)c1ccc(C(C)NC(=S)NCc2ccc(F)cc2)cc1 (stereo not given),5.2,i
CC(=O)N1CCOCCOCCN(C(C)=O)CCOCC1,.,i
Cc1cc(C)n(CC(=O)N/N=C/c2cc([N+](=O)[O-])ccc2O)n1,1.3,i
N#CC1(NC(=O)COC(=O)c2ccccc2SCC(=O)N2CCCC2)CCCCC1,0.66,i
Cc1ccc(S(=O)(=O)N(C)c2ccccc2C(=O)Nc2c(F)cccc2F)cc1,-5.9,-5.9*
CCCn1c(NCc2cccc(OC)c2OC)nc2ccccc21,-5.9,-5.9*
Cc1ccccc1NC(C)C(=O)N/N=C/c1ccccc1OCc1cccc(Br)c1 (stereo not given),-8.3,-8.3*
CC(C)Cn1c(-c2cc([N+](=O)[O-])ccc2Cl)nc2c1c(=O)[nH]c(=O)n2Cc1ccccc1,7.4*,i
COc1ccc2c(c1)O[C@H](c1ccc3c(c1)OCO3)[C@@H](OC(=O)N[C@H](C)C1CCCCC1)C2=O,.,i
COc1ccc(CCNC(=O)CCC(=O)NC2CCCC(C)C2C)cc1OC (stereo not given),1.1,i
Cc1cc(F)ccc1NC(=O)c1cc(S(=O)(=O)N2CCOCC2)cn1C,.,i
FC(F)(F)c1cccc(Cn2c3[n+](c4ccc(C(F)(F)F)cc42)CCCCC3)c1,.,i
COC(=O)c1cc(Cl)cc(Cl)c1OS(=O)(=O)N(C)C,1.8,i
COc1ccc(C(=O)Nc2ccc3cn[nH]c3c2)c(OC)c1,.,i
O=C(NC(=S)Nc1ccc(Cl)cc1)c1cncc(Br)c1,2.9,i
COc1ccc(CCNC(=O)CCc2cc(OC)c(OC)c(OC)c2)cc1OC,.,i
Cc1ccccc1Nc1nc(N)nc(COC(=O)C2CCCCC2)n1,7.7*,i
CCOC(=O)C1=C(N)OC2=C(C(=O)CC(C)(C)C2)C1c1ccoc1 (stereo not given),0.89,i
CN(CCOc1ccccc1)CC(=O)Nc1cccc(Br)c1,-6.3,-6.3*
CCN(CC)S(=O)(=O)c1ccc(N2CCOCC2)c(NC(=O)c2ccccc2F)c1,.,i
Cc1cccc(NCc2cccc3ccccc23)n1,-5.9,-5.9*
O=c1c2c(-c3cccs3)csc2ncn1-c1ccc(Br)cc1,.,i
COC(=O)/C(C#N)=C/c1c(-c2ccccc2)nc2n1CCS2,.,i
CC(c1cccs1)N(Cc1ccco1)C(=O)Nc1ccc(Cl)c(Cl)c1 (stereo not given),-13,-13*
SMILES,KCNQ2 enhance,KCNQ2 inh
CC(C)N(Cc1ccccc1)C(=S)NC1CCCCC1,3,i
CC[C@H]1OC(=O)[C@H](C)[C@@H](O[C@H]2C[C@@](C)(OC)[C@@H](O)[C@H](C)O2)[C@H](C)[C@@H](O[C@@H]2O[C@H](C)C[C@H](N(C)C)[C@H]2O)[C@](C)(O)C[C@@H](C)C(=NOCOCCOC)[C@H](C)[C@@H](O)[C@]1(C)O,0.58,i
CCn1c2c(c(=N)c3c1CCC3)CCC2,.,i
CCCNS(=O)(=O)/C=C/c1ccccc1,1.2,i
COCCN(CC(=O)NC1CCCCC1)C(=O)CCCC(=O)Nc1ccccn1,0.21,i
CC(C)CCN1CCN(Cc2ccon2)CC1CCO (stereo not given),.,i
CCc1ccc2c(c1)C1(NN=C(c3cccc4ccccc34)S1)C(=O)N2 (stereo not given),-14,-14*
O=C(CSc1nc2nc(-c3cccs3)cc(C(F)(F)F)c2c(=O)[nH]1)Nc1ccc(F)c(F)c1,1.3,i
Cc1cc(OCc2cc(C(=O)NCCN3CCCCC3CO)no2)cc(C)c1Cl (stereo not given),-7.9,-7.9*
CCc1ccc(/C=C/C(=O)C2C(=O)c3ccccc3C2=O)cc1,3.5,i
Cc1cc(C)c2c(c1)/C(=c1/sc3n(c1=O)CN(c1ccccc1)CN=3)C(=O)N2,.,i
COc1ccccc1CNC(=O)c1cc(-c2ccccc2)nn1CC1CC(c2cccnc2)=NO1 (stereo not given),-6.1,-6.1*
O=C(C1=C[C@H](c2csc3ccccc23)C[C@H](OCc2ccc(CO)cc2)O1)N1CCCCCCC1,-5.6,-5.6*
Cn1c(SC(C(=O)Nc2ccc(F)cc2)c2ccccc2)nc2ccccc21 (stereo not given),1.3,i
N#CC1(NC(=O)CSc2nnc(-c3ccccc3F)o2)CCCCC1,.,i
Cc1ccc(C(=O)/C=C\C(=O)c2ccc(C)cc2)cc1,-5.7,-5.7*
O=C(Nc1c2c(nn1-c1ccc(F)cc1)CS(=O)C2)c1ccc(Br)o1 (stereo not given),0.96,i
CCOc1ccc2c(c1)C(N(CCN1CCOCC1)C(=O)Nc1ccccc1)CC(C)(C)O2 (stereo not given),.,i
COc1ccccc1OCC(=O)NNc1c2ccccc2nc2ccccc12,.,i
COc1cc(OC)c(N(C)S(=O)(=O)c2cccc(C(=O)OCC(=O)c3c[nH]c4ccccc34)c2)cc1Cl,6.3*,i
CCOc1cc(C=O)ccc1OS(=O)(=O)c1ccc(NC(C)=O)cc1,0.01,i
Cc1ccccc1CC1(CO)CCCN(C(=O)c2ccc3ncccc3c2)C1 (stereo not given),0.39,i
O=C(CNS(=O)(=O)c1ccc(Br)s1)NCc1ccc(F)cc1,-5.9,-5.9*
COc1ccc(COC(=O)c2ccc(S(=O)(=O)N3CCC(C)CC3)cc2)cc1,.,i
COc1ccc(C(=O)Nc2sc(C)c(C)c2CN2CC(C)OC(C)C2)cc1 (stereo not given),1.5,i
SMILES,KCNQ2 enhance,KCNQ2 inh
COCCNS(=O)(=O)c1ccc(C)c(C)c1C,0.93,i
CN(C)S(=O)(=O)c1cccc(C(=O)Nc2ccccc2N2CCCCC2)c1,.,i
Cc1ccccc1NC(=O)C1C2/C=C\CCCCC21 (stereo not given),5.4*,i
O=C(Nc1nnc(Cc2ccccc2)s1)Nc1ccccc1F,.,i
COC(=O)c1ccc(C2=NOC(C)(c3nnc(Cc4ccccc4)o3)C2)cc1 (stereo not given),.,i
CCOC(=O)c1c(NC(=S)NC)sc2c1CC(C)(C)SC2,11*,i
Cc1ccc(-c2cc(C(=O)Nc3nccs3)c3ccccc3n2)o1,-5.7,-5.7*
O=C(Nc1cc(S(=O)(=O)N2CCOCC2)ccc1N1CCCC1)c1cccnc1Cl,.,i
COc1ccccc1C(=O)NCC(=O)NC(C)c1ccc(-n2ccnc2)cc1 (stereo not given),0.11,i
C=CCN1C(=O)/C(=C\c2ccco2)C(C(=O)OC)=C1C,0.71,i
Cc1ccc(C2OC3=C(C(=O)CC(C)(C)C3)C(N)=C2C#N)o1 (stereo not given),5.3*,i
COC(=O)C(Cc1ccc(OC(=O)c2ccccc2C)cc1)N1Cc2ccccc2C1=O (stereo not given),-5.9,-5.9*
CCOC(=O)C(NC(C)=O)C(=O)Nc1ccc(C(C)(C)C)cc1 (stereo not given),.,i
COC(=O)c1cc(=O)n(Cc2ccc(OC)c(OC)c2)c(=Nc2ccc(F)cc2)s1,.,i
COc1ccnc2c1c(=O)n(Cc1ccc(Cl)cc1Cl)c(=O)n2C,-5.9,-5.9*
COc1ccc2c(C)c(C(=O)N3CCN(Cc4ccccc4)CC3)oc2c1,-6.2,-6.2*
